# A selection: hits, their analogues and other compounds. The true share with any hit is near 10%.
# hNpr1 antagonist – Natriuretic polypeptide receptor (hNpr1) antagonism - Primary qHTS. Atrial natriuretic peptide receptor 1 (Homo sapiens), P16066. HEK293 hNpr1 GloSensor cGMP, ANP-stimulated luminescence. Potency, µM (doses to about 46.3 µM), usual class: inhibitors. 76,000 compounds, 1.6% hits. AID 1347048, 2019; calls by dose curve; also: nearly all actives have a fitted effect of over 60% in size
#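 HEK293 cells stably expressing human Npr1 and cGMP GloSensor pGS-40F, loaded 2 h with 2% GloSensor reagent, given compound 30 min at room temperature. Luminescence read before and 20 min after 0.1 nM hNppA.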
# HEK293 tox – Cytotoxic Profiling in HEK 293 Cell Line of Diverse Libraries Using Quantitative High-Throughput Screening. AID 1345083, 2018. 94,000 compounds, 6.6% hits. Potency, µM (titrated, usually from 115 µM), most hits filed as inhibitors. HEK 293 viability, ATP luminescence (CellTiter-Glo), 48-72 h; also: nearly all actives have a fitted effect of over 60% in size
#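 HEK 293 seeded at 250 cells/well receive compound via pintool. After 48 or 72 hr at 37 degree Celsius, 5% CO2 and 95% humidity, CellTiter-Glo is dispensed and luminescence read following 10 min at room temperature.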
# GPT2 inh – Primary qHTS assay for inhibitors of Glutamate pyruvate transaminase 2 (GPT2). Potency, µM (series often up to 57.7 µM), most hits filed as inhibitors. Alanine aminotransferase 2 (Homo sapiens), Q8TD30. 100,000 compounds, 0.25% hits. Recombinant GPT2, coupled pyruvate oxidase/HRP Amplex Red fluorescence; also: nearly all actives have a fitted effect of over 60% in size
# Target sequence (Q8TD30 whole entry, looked up): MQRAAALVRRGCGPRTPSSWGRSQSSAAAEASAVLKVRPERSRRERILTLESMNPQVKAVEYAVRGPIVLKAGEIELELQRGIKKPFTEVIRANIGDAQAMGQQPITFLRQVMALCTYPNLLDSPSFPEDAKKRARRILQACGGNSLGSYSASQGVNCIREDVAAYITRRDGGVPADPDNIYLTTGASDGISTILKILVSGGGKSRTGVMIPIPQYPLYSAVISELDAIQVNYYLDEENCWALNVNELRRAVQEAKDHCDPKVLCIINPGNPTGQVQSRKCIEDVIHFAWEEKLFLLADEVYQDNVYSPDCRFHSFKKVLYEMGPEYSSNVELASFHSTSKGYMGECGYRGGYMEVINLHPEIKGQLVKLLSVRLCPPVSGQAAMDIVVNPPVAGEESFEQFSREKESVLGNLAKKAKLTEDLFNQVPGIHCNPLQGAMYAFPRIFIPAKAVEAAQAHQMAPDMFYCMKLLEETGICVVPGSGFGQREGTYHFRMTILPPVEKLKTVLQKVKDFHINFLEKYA
#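 Fluorescence of coupled pyruvate oxidase/HRP/Amplex Red system (50uM Amplex, 30 min, dark) reports pyruvate formed by GPT2. Enzyme reaction: 10ng/uL GPT2, 2mM L-alanine, 250uM a-KG, 30 min room temperature, pH 7.5; 50uM AOA control.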
# FLuc inh – Firefly luciferase inhibition profiling of diverse chemical library using quantitative high-throughput screening; Luciferin 4-monooxygenase (Photinus pyralis), P08659; purified P. pyralis luciferase, luminescence, biochemical; Potency, µM (doses to about 115 µM), usual class: inhibitors; 76,000 compounds, 2.5% hits; also: nearly all actives have a fitted effect of over 65% in size
#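 Purified 10nM P. pyralis luciferase with 10uM D-luciferin and 10uM ATP in 50mM Tris acetate pH 7.5, 10mM Mg acetate, 0.01% Tween-20, 0.05% BSA. qHTS titration; luminescence read by CCD imager.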
# NIH3T3 tox – Cytotoxic Profiling in NIH 3T3 Cell Line of Diverse Libraries Using Quantitative High-Throughput Screening; NIH 3T3 viability, CellTiter-Glo ATP luminescence, 48-72 h; Potency, µM (highest dose often 96.7 µM), usual class: inhibitors; 94,000 compounds, 4.3% hits; AID 1345082, 2018; also: nearly all actives have a fitted effect of over 55% in size
#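 First NIH 3T3 cells are plated at 400 cells/well; next compound is pinned in; then plates incubate 48 or 72 hr at 37 °C; finally CellTiter-Glo is added and luminescence read after 10 min.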
# Numbers stand for hits; i = inactive; ? = inconclusive; nt = no result shown. Unless noted, calls follow the shape of the dose curve; as a rule, active = well fitted curve in the direction sought with a large enough effect; inconclusive = small, poorly fitted or top-dose-only effect, or another doubt; inactive = no such curve, though single readings can be large; an effect the other way counts as inactive or inconclusive.
SMILES,hNpr1 antagonist,HEK293 tox,GPT2 inh,FLuc inh,NIH3T3 tox
CNC(=O)c1ccc(NC(=O)c2nc(C(O)c3ccccc3F)oc2C)cc1 (centres undefined),i,?,i,i,i
O=C1NC(=NC2CCCC2)C2(CCN(CC3CC3)CC2)N1c1cc(F)cc(F)c1,nt,i,i,nt,32µM
COc1cccc(N2CC(C(=O)N3CCC(C(=O)N(C)C)C3)NC2=O)c1 (centres undefined),i,i,i,i,i
COC1CN(c2cccc(F)c2)C12CCN(C(=O)C1CCCCC1)CC2 (centres undefined),i,28µM,i,i,i
CC(C)c1nncn1C1CCN(S(=O)(=O)c2ccc(Br)cc2)CC1,i,?,i,i,?
COc1ccc2nc([C@H]3CCN(Cc4ccc(F)cc4)C3)[nH]c2c1,i,79.4µM,i,50.1µM,112µM
Cc1nc(-c2cccnc2)sc1C(=O)Nc1ccccc1-c1cn2c(CN3CCOCC3)csc2n1,nt,nt,i,nt,nt
CC(NC(=O)c1ccc2oc(-c3ccc(C(F)(F)F)cc3)nc2c1)c1cnn(C)c1 (centres undefined),i,?,i,i,?
CCn1c(CN2CCN(c3nc4ccccc4s3)CC2)nnc1C1CC(N)C1 (centres undefined),i,i,i,i,i
O=C(Cc1ccccc1Cl)N1CCC(n2cc(-c3nc(-c4ccccc4)no3)nn2)CC1,i,i,i,i,i
CC1(C)[C@H]2CC[C@@H](CNC(=O)c3cccc(Br)c3)[C@@H]1C2,i,100µM,i,i,?
COc1ccc(NC(=O)c2ccc3c(c2)NC(C)(COc2ccccc2)CO3)cc1OC (centres undefined),i,?,i,i,?
CCCNC(=O)N1CCN2C(=O)c3cc(-c4ccccc4F)ccc3NC(=O)[C@@H]2C1,i,100µM,i,i,?
COCCNC(=O)c1ccc2c(c1)C1(CCN(C)C1)CN2Cc1csc(C)n1 (centres undefined),i,i,i,i,?
O=C1CCCCC(Cc2ccccc2)(C(=O)Nc2cccnc2)N1 (centres undefined),i,i,i,i,i
CC(CCc1ccccc1)NC(=O)CN1C(=O)NC(c2ccc(Cl)cc2)C2=C1COC2=O (centres undefined),i,40µM,i,i,?
O=C(NCc1ccccc1)C1CCN(Cc2ccccc2-c2ccccc2F)CC1,nt,50µM,nt,nt,?
CN(C)CCNC(=O)c1ccc2c(c1)C1(CCN(CC3CC3)C1)CN2Cc1ccccc1 (centres undefined),i,45µM,i,i,32µM
CN(C)CC1(O)CCCN(Cc2ccc(Oc3ccc(Cl)cc3)cc2)C1 (centres undefined),i,?,i,i,22µM
COc1ccc2nc([C@H]3CCN(Cc4ccccc4)C3)[nH]c2c1,i,?,i,22.4µM,?
O=C(Cc1ccc(F)cc1)N1CCN(c2nccc(Nc3ccccc3Cl)n2)CC1,nt,40µM,i,nt,28µM
COCC(=O)NC[C@@H]1C=C(C)[C@H](Cc2nc3ccc(C(=O)OC)cc3[nH]2)C[C@H]1C(C)C,i,63µM,i,i,100µM
O=C1NCCCCCCN(C(=O)CC2CCCCC2)[C@H]2C[C@H](c3nc(Cc4ccccc4)no3)C[C@@H]12,i,?,i,i,35µM
COc1cccc(C(=O)N2CCC(c3n[nH]c(=O)n3-c3ccc(C)cc3)CC2)c1,i,i,i,i,35µM
O=C(Cc1ccsc1)N1CC(Oc2ccccc2-c2nc(-c3ccccc3)no2)C1,i,?,i,?,35µM
SMILES,hNpr1 antagonist,HEK293 tox,GPT2 inh,FLuc inh,NIH3T3 tox
Cc1nn(-c2ccc(C(F)(F)F)cc2)c(C)c1[C@@H]1C=C[C@@H](NC(=O)C2CCCCC2)C1,?,?,i,i,?
Cc1ccc(C(=O)N2CC(Oc3ccc(F)cc3F)C2)cc1,nt,i,i,nt,i
COc1ccccc1-c1ccc(CN2CCC(NC(=O)c3ccc(Cl)cc3)C2)cc1 (centres undefined),nt,25µM,nt,nt,14µM
Cc1ccccc1C(=O)N1CCC2(CC1)N(C)C(=O)CS2(=O)=O,i,i,i,i,i
COc1ccc(Nc2ccnc(N3CCCC(C(=O)NCc4cccs4)C3)n2)cc1 (centres undefined),nt,35µM,?,nt,35µM
Cc1ccsc1-c1[nH]nc2ncc(-c3cccc(CO)c3)nc12,i,79µM,i,?,?
COc1ccc(F)cc1-c1ccc(CN2CCC(NC(=O)c3cccc(Cl)c3)C2)cc1 (centres undefined),nt,22µM,nt,nt,22µM
CC1CCN(c2ncnc3c2CN(c2ccccc2)C(=O)N(C)C3)C1 (centres undefined),i,i,i,i,i
CC(=O)N(C1CC1)C1CCOC2(CCN(C(=O)CCc3nc4ccccc4s3)CC2)C1 (centres undefined),i,?,i,i,i
CCCCC(=O)N1CCc2c(nc3cc(-c4ccccc4Cl)[nH]n3c2=O)C1,i,?,i,i,16µM
CC1(c2ccccc2)N(Cc2ccc(O)cc2)C(=O)OC12CCN(CC1CC1)CC2 (centres undefined),i,?,i,i,79µM
CCc1ccc(NC(=O)COc2ccc(-c3nnc4n3CCCC4)cc2)cc1,i,i,i,i,i
CCc1noc(CN2CCOc3c(O)cc(-c4ccccc4C)cc3C2)n1,i,?,i,i,?
COc1ccc(-c2ccccc2NC(=O)C2CCCN(Cc3ccn[nH]3)C2)cc1 (centres undefined),i,i,i,i,i
COCCn1c(=O)c(C(=O)N2CCN(C(=O)C3CC3)CC2)nc2cccnc21,nt,i,i,nt,i
Cc1cccc(-n2nc(CC(N)=O)nc2Cn2cc(C)c(=O)[nH]c2=O)c1C,i,i,i,i,i
O=C(Cc1c[nH]c2ncc(-c3cccnc3)cc12)Nc1ccc(C(F)(F)F)cc1,?,?,?,i,?
Cc1ccsc1C(=O)N1CCCn2cc(-c3ccccc3)nc21,i,?,i,i,i
CCC(C(=O)NCCn1ccn2nc(-c3cccc(OC)c3)cc2c1=O)c1ccccc1 (centres undefined),?,?,i,14µM,?
CN(C)c1ccc(C(=O)N2CCN(c3cc(-c4cccs4)[nH]n3)CC2)cc1,i,?,i,i,?
O=C1O[C@@H]2CN(c3ncccn3)C[C@@H]2N1CCc1ccc(F)cc1,i,i,?,i,i
CC(C)C(=O)N1CCC(COc2ccc3c(cnn3CC[S+](C)(=O)[O-])c2)CC1,i,?,i,?,?
COCCNc1ncnc2c1CN(c1ccc(C)cc1)C(=O)N(C)C2,i,i,i,i,?
CNC(=O)[C@H]1C[C@H](Oc2cccnc2)CN1C(=O)Nc1ccccc1,i,i,i,i,i
NC(=O)c1cccc(-c2cc(-c3ccncc3)c3cncn3c2)c1,i,?,i,i,35µM

# Screens (PubChem)
